Only some compounds are listed: those with a hit (about 4.7% of all), similar ones and a draw of the others.
ALR H2O2 inh = inhibitors of human ALR sulfhydryl oxidase, primary screen, biochemical, H2O2 detection, HRP-luminol luminescence, single point. FAD-linked sulfhydryl oxidase ALR (Homo sapiens), P55789. purified ALR, DTT oxidation. inhibition, % (no concentration beside the values). 290,000 compounds, 3.8% hits;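 active = mean replicate inhibition above about 79%, with every replicate also reaching it, limit read from the data; inconclusive = only one of the two criteria met; inactive = mean below limit and not every replicate reaching it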
Target sequence (P55789 whole entry, looked up): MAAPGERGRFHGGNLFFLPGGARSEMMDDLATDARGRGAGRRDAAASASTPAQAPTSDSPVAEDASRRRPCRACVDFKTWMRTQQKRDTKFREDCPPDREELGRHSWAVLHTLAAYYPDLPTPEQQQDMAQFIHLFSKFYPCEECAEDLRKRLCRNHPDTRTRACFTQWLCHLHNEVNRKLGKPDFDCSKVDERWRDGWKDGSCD
PABP polyA inh = PABP poly(A) RNA binding inhibitors, primary screen, biochemical, fluorescence polarization, uHTS; Polyadenylate-binding protein 1 (Homo sapiens), P11940; inhibition, % at 35 µM; 290,000 compounds, 1% hits; AID 2014, 2009;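 also: calls also rest on retests at 20 µM and on dose response follow-up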
PABP1 MLLE inh = inhibitors of PABP1 MLLE–PAM2 peptide binding, primary screen, biochemical, fluorescence polarization, FITC-PAM2, GST-MLLE; inhibition, % at 20 µM; AID 588489, 2011; 360,000 compounds, 0.36% hits; in the data active = inhibition above about 35%, passing the limit was not always enough;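 also: plate controls were DMSO wells with GST-MLLE for no effect and wells lacking GST-MLLE protein for full effect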
UBC9 SUMO inh = inhibitors of in vitro SUMOylation cascade, primary screen, biochemical, HTRF, uHTS | SUMO-conjugating enzyme UBC9 (Homo sapiens), P63279 | HTRF SUMOylation assay, SAE1/SAE2 + UBC9 | inhibition, % at 35 µM | 290,000 compounds, 0.36% hits | AID 2006, 2009; in the data active = inhibition above about 50%, passing the limit was not always enough; inconclusive = no clear call, values can overlap the other calls
eIF4H inh = human eIF4H binding inhibitors, primary screen, translation initiation inhibitor project, biochemical, uHTS, fluorescence polarization | inhibition, % at 35 µM | 290,000 compounds, 0.94% hits | eIF4H fluorescence polarization binding assay;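 also: calls also rest on retests at 20 µM and on dose response follow-up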
Efflux pump mplx = inhibitors of Candida efflux pumps in yeast, primary screen, S. cerevisiae, Nile Red, multiplex | S. cerevisiae Candida pump triplex | inhibition, % at 10 µM | 330,000 compounds, 0.44% hits;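 active = plate passing quality check with inhibition over a set limit, or well fluorescence over plate mean plus 4 SD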;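 also: Nile Red retained in pooled yeast measured as flow cytometry median fluorescence; 0% = buffer negative control and 100% = Enniatin B positive control; higher means more Nile Red kept so more efflux inhibition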
* = called active by the depositor; ? = inconclusive; . = no result given; + = active, no number. Unless noted, no rule for the calls is given here.

SMILES	ALR H2O2 inh	PABP polyA inh	PABP1 MLLE inh	UBC9 SUMO inh	eIF4H inh	Efflux pump mplx
COc1ccc(-c2ccc(/C=C3/C(=N)N4C(C)=CSC4=NC3=O)o2)c([N+](=O)[O-])c1	-28	+	49	16	91*	0
CC(=O)Nc1ccc(NC(=O)CSCCc2ccccn2)cc1	11	-1	-3	9	-3	0
N#CCCn1cc(C(CC(=O)c2ccc(Br)cc2)C(=O)O)c2ccccc21 (stereo not given)	91*	-7	6	-2	7	0
Cc1cc(=O)oc2cc(OCC(=O)NC3(C#N)CCCCC3)ccc12	.	.	-27	.	.	.
Cc1ccc(N=Nc2c(N)[nH]n3c(=O)cc(C)nc23)cc1	97*	-5	4	76	9	0
O=C(Cn1nnc(-c2ccc([N+](=O)[O-])cc2)n1)NNC(=O)c1ccccc1	.	7	16	8	-1	0
CC(=O)Nc1ccc(S(=O)(=O)NCC(=O)Nc2ccc3c(c2)OCO3)cc1	-5	.	4	.	.	0
COc1ccc2nc(Cl)c(C3CC(c4ccco4)=NN3C(=O)CCCC(=O)O)cc2c1 (stereo not given)	-3	38	1	0	68	0
O=C1CSC(c2cccc([N+](=O)[O-])c2)N1c1ccc(O)cc1 (stereo not given)	-1	7	14	-3	-7	0
CC[n+]1c(C=C2C=C(C)OC(C)=C2)sc2ccccc21	.	-8	3	3	-23	.
CNC(=O)C[C@H]1C(=O)N(Cc2ccccc2)C[C@@H]1Cc1ccccc1	.	.	9	.	.	.
O=c1ccnc(SCCc2ccc([N+](=O)[O-])cc2)[nH]1	?	.	-6	.	.	0
O=C1N/C(=C/c2ccc(N3CCCC3)cc2)C(=O)N1c1ccccc1	1	-3	-66	37	1	0
O=c1c2cccc3c(N4CCOCC4)ccc(c32)c2nc3ccccc3n12	.	122*	.	29	122	.
Cc1cc(C(=O)CN2C(=O)NC(c3ccccc3)(c3ccccc3)C2=O)c(C)n1Cc1ccccc1	-3	-2	-13	3	-5	0
COCCn1c(SC(C(=O)Nc2cc(C)ccc2OC)c2ccccc2)nnc1-c1ccc(Cl)cc1 (stereo not given)	99*	-2	-4	-22	8	1
O=C(CSc1nnc(CNC(=O)c2cccs2)o1)Nc1cccc(C(F)(F)F)c1	-1	-7	-12	-3	14	0
COc1ccc(CCNCC(O)Cn2c3ccccc3c3ccccc32)cc1OC (stereo not given)	-9	0	4	-8	-6	0
CC1=C(C(=O)NC2CCCc3c2cnn3-c2ccc(F)cc2F)OCCO1 (stereo not given)	89*	.	2	.	.	0
O=c1ccc(-c2n[nH]c(=S)n2-c2ccc(F)c(Cl)c2)n[nH]1	86*	-4	-50	15	-10	0
CN1c2ccccc2C(C)(C)C12C=Cc1cc(O)ccc1O2 (stereo not given)	80*	21	-40	1	30	0
O=C(CC(O)(CC(=O)OCc1ccccc1)C(=O)OCc1ccccc1)OCc1ccccc1	.	.	3	.	.	.
Oc1ccccc1C=NC1=NN(c2cccc(C(F)(F)F)c2)CC1	78*	-1	4	11	-12	0
COc1c(C=O)c2c(c(OC)c1OC)-c1ccc(OC)c(=O)cc1C(NC(C)=O)CC2 (stereo not given)	.	.	-12	.	.	.
CNc1cc(-c2cccc(N(C)C)c2)ncn1	.	.	13	.	.	.
SMILES	ALR H2O2 inh	PABP polyA inh	PABP1 MLLE inh	UBC9 SUMO inh	eIF4H inh	Efflux pump mplx
CC(C)CN(Cc1cc2ccccc2[nH]c1=O)C(=O)c1cccnc1	-1	-2	10	14	-11	0
Cc1cc(C)n2c(SCC(=O)Nc3cccc(S(N)(=O)=O)c3)nnc2n1	.	.	-2	.	.	0
Cc1ccc(O)c(C=Nc2ccc3[nH]ncc3c2)c1	?	+	1	37	68*	-1
O=C(NC(=S)Nc1ccc2c(c1)OCO2)c1ccccc1	35	6	17	-4	0	0
COc1cc(/C=N\NC(=O)c2ccc(-c3ccccc3)cc2)cc(OC)c1O	96*	13	-4	-4	12	0
O=C(CSCc1ccc(Cl)cc1Cl)Nc1ccc(O)cc1C(=O)O	98*	1	7	9	0	1
O=C(NCC(=O)N1CCCCCCC1)c1ccco1	.	.	15	.	.	0
CCOC(=O)c1c(Cc2ccccc2)c[nH]c1C	95*	2	-8	-3	1	0
CCN(CCNC(=O)c1ccc(C#N)cc1)c1cccc(C)c1	98*	1	-3	6	7	0
O=[N+]([O-])c1ccc(C2=NN(c3ccccc3)C(c3ccco3)C2)cc1 (stereo not given)	.	54*	-95	8	104*	.
CC(C)c1ccc(O)c(NC(=S)NC(=O)c2ccc3c(c2)OCO3)c1	?	-2	47*	-26	4	0
Cc1cc2c(N=O)c(NO)ccc2[nH]1	79*	13	2	3	18	0
COc1ccc(/C=c2\sc3nc(-c4ccccc4OC)nn3c2=O)c(OC)c1	23	-6	51*	10	-1	1
COc1cc(OC)cc(C(=O)N2CCC(C(=O)Nc3ccc4c(c3)OCCO4)CC2)c1	-3	23	5	6	-2	5
Cc1ccc2nc(Cc3ccc(N)cc3)[nH]c2c1	.	19	-21	-24	-5	0
O=C(O)c1cccc2c(/C=N/Nc3ccccn3)c[nH]c12	98*	1	10	14	0	0
COc1ccc(N2CCN(C(=O)CCn3nnc4ccccc43)CC2)cc1	90*	-3	-10	16	-6	0
CCOC(=O)/C(=N/Nc1ccc(OC)cc1)N1CCCc2ccccc21	.	-6	9	-7	2	0
Cc1c(NC(=O)COc2c(F)c(F)c(F)c(F)c2F)c(=O)n(-c2ccccc2)n1C	0	2	-2	4	-13	0
COc1ccc(NCc2nnc(SCC(=O)Nc3cccc(C)c3)o2)cc1	99*	-6	24	29	-10	0
